Screening results from PubChem BioAssay.
Rows were chosen to be rich in hits. Some 6.2% of all compounds tested hit in one or more screens of this group.
NTR1 agonist – activates human neurotensin receptor 1; 0.17% of 330,000 active; P30989; NTR1-U2OS beta-arrestin-GFP spot imaging, agonist mode; activation, % at 20 µM; AID 493036;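 active = activation at or above 40% of the spot to cytoplasm intensity ratio, with at least 20 cells analyzed; inconclusive = wells under 20 cells, flagged as cytotoxic or low count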
NR3A LBD binder – NR3A (human) ligand-binding domain modulation. Tm shift relative to glycine control, % at 25 µM. 2.5% of 340,000 active. NR3A LBD differential scanning fluorimetry, Tm shift; 0% = protein alone, 100% = glycine-bound protein;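 active = melting temperature shift of at least 10% of the positive control shift, at one fixed dose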
AHR act – activators of human aryl hydrocarbon receptor; 2.5% of 320,000 active; AHR-responsive luciferase reporter cells, luminescence; AID 2796; activation, % at 5 µM; P35869; in the data active = activation above about 47%
Target sequence (P35869 whole entry, looked up): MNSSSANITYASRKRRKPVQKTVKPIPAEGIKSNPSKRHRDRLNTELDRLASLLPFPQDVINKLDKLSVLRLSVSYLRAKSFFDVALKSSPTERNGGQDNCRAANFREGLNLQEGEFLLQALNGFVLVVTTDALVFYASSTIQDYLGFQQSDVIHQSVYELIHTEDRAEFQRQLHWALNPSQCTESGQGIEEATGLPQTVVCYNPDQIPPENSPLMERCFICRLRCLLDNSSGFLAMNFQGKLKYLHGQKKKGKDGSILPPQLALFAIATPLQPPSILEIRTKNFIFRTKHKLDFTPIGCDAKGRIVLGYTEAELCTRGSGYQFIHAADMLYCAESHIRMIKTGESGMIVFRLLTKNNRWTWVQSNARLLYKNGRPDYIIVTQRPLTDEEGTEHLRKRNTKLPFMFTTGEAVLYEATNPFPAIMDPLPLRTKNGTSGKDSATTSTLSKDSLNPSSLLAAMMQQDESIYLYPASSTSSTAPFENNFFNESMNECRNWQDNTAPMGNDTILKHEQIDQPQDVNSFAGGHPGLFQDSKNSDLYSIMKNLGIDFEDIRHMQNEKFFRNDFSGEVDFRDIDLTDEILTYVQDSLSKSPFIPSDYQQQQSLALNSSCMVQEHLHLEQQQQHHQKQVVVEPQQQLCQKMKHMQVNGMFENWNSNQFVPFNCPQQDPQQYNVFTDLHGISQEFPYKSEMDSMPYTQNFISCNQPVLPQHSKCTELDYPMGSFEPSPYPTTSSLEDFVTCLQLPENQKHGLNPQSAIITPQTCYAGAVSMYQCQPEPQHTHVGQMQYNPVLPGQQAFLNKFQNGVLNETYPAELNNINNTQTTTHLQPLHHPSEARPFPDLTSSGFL
Cardio protect – modulators protecting cardiomyocytes from myocardial damage; 0.63% of 360,000 active; protection from H2O2 cell death, % at 20 µM; H9c2 cardiomyocytes, H2O2 injury protection, ATPLite, 2 h; AID 588492;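 active = compounds giving at least 50% protection of heart cells from peroxide-induced death in the single-dose screen, raw or plate-pattern-corrected value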
SUMO Mot1 rescue – SUMOylation pathway inhibition by Mot1-301 growth rescue | S. cerevisiae Mot1-301 growth rescue, ATP luminescence, 38.5C; percent above DMSO median, 100 means doubled | growth rescue, % at 18.8 µM | 1% of 320,000 active | AID 2716;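 active = every valid replicate shows activation above 250% relative to neutral control wells; inactive = the rest, any valid replicate at or below 250%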
AI-2 QS mod – Vibrio harveyi AI-2 quorum sensing modulation; AID 2094; Vibrio harveyi JMH597 AI-2 luminescence/OD600 ratio, 9 h; active compounds read low; strain lacks LuxN and CqsS sensors; 0 = neutral-control median; activity change, % at 7.5 µM; 0.4% of 300,000 active; in the data active = activity change below about -75%, passing the limit was not always enough; inconclusive = no clear call, values can overlap the other calls;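 also: luminescence divided by OD600 gain over 9 h not by final OD600 alone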
Large screens that a line does not name were inactive; ! = repeats disagree.

COc1ccccc1NC(=O)Nc1nnc(CC(=O)Nc2ccccc2)s1	none (no result: NR3A LBD binder, Cardio protect)
CCOC(=O)c1sc(NC(=O)c2cccc(S(=O)(=O)N3CCc4ccccc43)c2)c(C#N)c1C	NR3A LBD binder 21.3
CC(=O)Nc1ccc(-c2ccc(NC(C)=O)cc2)cc1	none (no result: SUMO Mot1 rescue)
CCN1N=C(c2ccccc2)Cn2c1nc1ccccc12	AHR act 67.2
CC(=O)Nc1cccc(NC(=O)Nc2ccc(C(C)=O)cc2)c1	NR3A LBD binder 13
COc1ccc(-c2cnc(C(O)c3ccc(CN4CCCCC4)cc3)[nH]2)cc1 (stereo unspecified)	none (no result: NTR1 agonist, NR3A LBD binder, AHR act, SUMO Mot1 rescue, AI-2 QS mod)
Cc1c(C(=O)NCc2ccc(C(C)C)cc2)sc(=O)n1Cc1ccc(S(=O)(=O)N(C)C)cc1	none (no result: NTR1 agonist, NR3A LBD binder, AHR act, SUMO Mot1 rescue, AI-2 QS mod)
O=C(COc1ccccc1)Nc1nc2cc3c(cc2s1)OCO3	NR3A LBD binder 14
Clc1cccc(Cl)c1COc1ccccc1CNn1cnnc1	AHR act 59
CCOC(=O)c1ccc(NC(=O)Cn2nnc(-c3ccccc3C)n2)cc1	NR3A LBD binder 13
Cc1cc(C)c(S(=O)(=O)N2CCOC2CNC(=O)C(=O)NCCCN2CCOCC2)c(C)c1 (stereo unspecified)	none
Cc1cc2nc(-c3ccc(SCC(=O)Nc4ccc(S(=O)(=O)NC5CC5)cc4)nc3)[nH]c2cc1C	NR3A LBD binder 32
CC1(C(=O)NCc2ccccc2Br)CCN1C(=O)CCc1ccc(Cl)cc1Cl (stereo unspecified)	none (no result: NTR1 agonist, NR3A LBD binder, AHR act, SUMO Mot1 rescue, AI-2 QS mod)
C=CCn1c2ccccc2c2n[nH]c(=S)nc21	none (no result: AHR act)
O=C(COc1ccccc1)Nc1ncc2c(n1)CCCC2=O	SUMO Mot1 rescue 292
Cc1onc(-c2ccccc2)c1C(=O)Nc1nnc(CC(C)C)s1	none
C/C(=N\NC(=O)C1CC1)c1cccc(NC(=O)c2cccc(Cl)c2)c1	none (no result: NR3A LBD binder, Cardio protect)
O=[N+]([O-])c1ccc(Nc2ccccc2)nc1	NR3A LBD binder 11.6
O=C(COc1ccc2ccccc2c1)Nc1cccc(C(=O)Nc2ccccc2C(=O)O)c1	NR3A LBD binder 12
Cc1ccc(C)c(N2C(=O)c3ccc(C(=O)Nc4ccccn4)cc3C2=O)c1	none (no result: NTR1 agonist, NR3A LBD binder, AHR act, SUMO Mot1 rescue, AI-2 QS mod)
O=C(NCCCc1ccc(F)cc1)C1CCC(=O)N(CCCN2CCCC2=O)C1 (stereo unspecified)	none
CC1(C2CC2)NC(=O)N(CC(=O)NCc2ccc(Cl)cc2Cl)C1=O (stereo unspecified)	none (no result: AI-2 QS mod)
C/C(=N/NS(=O)(=O)c1ccc(C)cc1)c1cccc(NC(=O)c2cccc(Cl)c2)c1	NR3A LBD binder 14
Oc1ccc(Cl)cc1CNCc1ccc(Cl)nc1	none (no result: AI-2 QS mod)
CCOC(=O)c1c(-c2ccccc2)nnn1-c1nc(OCC)nc(N2CCCCC2)n1	Cardio protect 70
Cn1c(=O)c2cc3c(nc2n(C)c1=O)CC(c1ccccc1)CC3=O (stereo unspecified)	AHR act 59.5
CCCN1CCC(Oc2cccc(C(=O)NCCc3ccccc3)c2)CC1	none
Cc1ccc2nc(N(CCN(C)C)C(=O)C3CCN(S(=O)(=O)c4cccs4)CC3)sc2c1	none (no result: NTR1 agonist, NR3A LBD binder, AHR act, SUMO Mot1 rescue, AI-2 QS mod)
COCCn1c(SCc2cccc(F)c2)nc2cc(C(=O)OC)ccc2c1=O	none (no result: AHR act)
CCOC(=O)c1csc(NC(=O)c2ccc3c(c2)OCCO3)n1	none
Cc1c(C(=O)NCC(c2ccco2)N(C)C)oc2c(Cl)cccc12 (stereo unspecified)	AHR act 48
Nc1nn(-c2ccccc2)c(N)c1N=Nc1cccc(F)c1	NR3A LBD binder 10.8
Nc1cc(=O)[nH]c(SCC(=O)Nc2cccc(S(=O)(=O)N3CCCCC3)c2)n1	none (no result: AI-2 QS mod)
COc1ccc(OC)c(C(=O)CSc2nnc(C3CC3)n2C2CC2)c1	none (no result: NTR1 agonist, NR3A LBD binder, AHR act, SUMO Mot1 rescue, AI-2 QS mod)
c1ccc(-n2nnnc2NCCc2c[nH]c3ccccc23)cc1	NR3A LBD binder 12.0
CCCCNC(=O)c1cnc(Cc2c[nH]c3ccccc23)c(I)c1	none (no result: NTR1 agonist, NR3A LBD binder, AHR act, SUMO Mot1 rescue, AI-2 QS mod)
C=CCn1c(O)c(/C=C2\C=NN=C2c2ccccc2)sc1=S	NR3A LBD binder 12
CSCCC(NS(=O)(=O)c1ccccc1)C(=O)OCc1cc(=O)oc2cc(O)ccc12 (stereo unspecified)	Cardio protect 56
CC(C)(C)Cc1c(-c2ccc(Cl)cc2)nc2ccc(Cl)cn12	none (no result: NTR1 agonist, NR3A LBD binder, AHR act, SUMO Mot1 rescue, AI-2 QS mod)
CCCC(=O)Nc1nc2ccc(NC(=O)c3ccccc3F)cc2s1	AHR act 62
CCOC(=O)C1CCCN(Cc2nc(CC3CC3)no2)C1 (stereo unspecified)	SUMO Mot1 rescue active
O=C(CCn1c(=S)oc2ccccc21)Nc1cc([N+](=O)[O-])ccc1F	none
O=C(Cc1cccc2ccccc12)Nc1ccc(OC(F)F)c(Cl)c1	NR3A LBD binder 23.5
COCC(=O)Oc1c(S(=O)(=O)c2ccc(C)cc2)c(C)nn1C(C)(C)C	none
COc1ccccc1NS(=O)(=O)c1cccc(C(=O)N/N=C/c2c(CO)cnc(C)c2O)c1	Cardio protect 52 (no result: AI-2 QS mod)
CCc1ccc(NC(=O)Cn2c3[n+](c4c(F)c(F)ccc42)CCCCC3)cc1	SUMO Mot1 rescue 707.6
COc1ccc(NC(=O)C#Cc2ccccc2)cc1	NR3A LBD binder 10
CCCC(NC(=O)C(C)Sc1nnnn1C1CC1)c1ccccc1 (stereo unspecified)	none (no result: AI-2 QS mod)
O=[N+]([O-])c1cnc(Sc2ccncn2)s1	AI-2 QS mod -88
CCN(C1CCS(=O)(=O)C1)S(=O)(=O)c1ccc2ccccc2c1 (stereo unspecified)	SUMO Mot1 rescue 325
C[C@@H]1CN([C@@H](C)CO)S(=O)(=O)c2ccc(Br)cc2O[C@@H]1CN(C)C(=O)c1ccccn1	none (no result: NTR1 agonist, NR3A LBD binder, AHR act, SUMO Mot1 rescue, AI-2 QS mod)
N#C/C(=N\Nc1ccc(F)cc1)C(=O)C1CC1	none
Cc1nc2ccc(NC(=O)c3cc(S(=O)(=O)N4CCOCC4)ccc3C)cc2s1	none
CCn1c(C)c(C)c2cc(C(=O)NC3CCCCCC3)ccc21	none
CCCC1CC(=O)NC1(C(=O)OCC)C(=O)OCC (stereo unspecified)	none (no result: NTR1 agonist, AHR act, SUMO Mot1 rescue, AI-2 QS mod)
CC(O)c1cccc(NC(=O)Nc2cccc(NC(=O)Nc3cccc(C(C)O)c3)c2)c1 (stereo unspecified)	NR3A LBD binder 27 (no result: AHR act)
O=C(CSc1nnc(-c2ccncc2)n1Cc1ccco1)Nc1nc(-c2ccccc2)cs1	AHR act 47.7
COC(=O)c1ccc(NC(=O)Cn2nc(C)c3ccccc3c2=O)cc1	AI-2 QS mod -96
CC(C)n1cc(CNC(=O)C2CCC(=O)N(Cc3ccccc3F)C2)cn1 (stereo unspecified)	SUMO Mot1 rescue 324
O=C(Nc1ccccc1)c1ccc(-c2ccc(F)cc2)s1	NR3A LBD binder 22
CCCCn1c(CN(Cc2ccccc2)Cc2ccccc2)nc2c1c(=O)n(C)c(=O)n2C	NR3A LBD binder 25.2
CC1C(=O)N2CCCc3cc(NC(=O)COc4ccc(Cl)cc4)cc1c32 (stereo unspecified)	none (no result: NR3A LBD binder)
O=C(/C=C/c1c[nH]c2ccccc12)c1cccc2ccccc12	NR3A LBD binder 27.6, AHR act 67.7
CC1(C(=O)NCc2ccc3c(c2)OCO3)CCN1C(=O)CC1CCCC1 (stereo unspecified)	none (no result: NTR1 agonist, NR3A LBD binder, AHR act, SUMO Mot1 rescue, AI-2 QS mod)
Cc1nc2ccc(NC(=O)c3ccc(S(=O)(=O)N(C)C)cc3)cc2s1	NR3A LBD binder 10.2
CCS(=O)(=O)N1CCC(C(=O)NCc2cccnc2)CC1	none
CC(C)CC[n+]1ccccc1/C=C/c1ccc(N(C)C)cc1	none
CCCn1c(=O)c(C(=O)N/N=C/c2ccc(F)cc2)c(O)c2ccccc21	NR3A LBD binder 19
Cc1cc(=O)oc2c(C(=O)/C=C\c3cccs3)c(O)ccc12	AHR act 72.8
CCCCCCc1c(C)c2ccc(OCC(=O)N[C@@H](Cc3ccccc3)C(=O)O)cc2oc1=O	SUMO Mot1 rescue 522.5
CCOc1ccc(/C=N/NC(=O)c2c(C)n(C)c3ccc(OC)cc23)cc1	none
CC1(C)S[C@@H]2[C@H](NC(=O)[C@H](N)c3ccccc3)C(=O)N2[C@H]1C(=O)OC1OC(=O)c2ccccc21 (stereo partly specified)	none (no result: AI-2 QS mod)
